Compound activity: PubChem BioAssay, National Center for Advancing Translational Sciences (NCATS)
BAZ2B inh: blocks human BAZ2B. Q9UIF8. AlphaScreen BAZ2B-H3K14Ac peptide displacement. Potency, µM (top dose mostly 114 µM), without a hit: at the top dose activity change, negative = inhibition, hits mostly inhibitors. 4.4% of 360,000 active; also: % is scaled to controls: 0 for no effect and ±100 for the full control effect; nearly all actives have a fitted effect of over 60% in size
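Multi-concentration screen (max 110 uM) measuring displacement of acetylated histone H3 peptide from BAZ2B by AlphaScreen, using 50 nM protein, 50 nM peptide and 10 ug/mL streptavidin donor plus Ni-chelate acceptor beads.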
JMJD2A Tudor inh: inhibitors of human JMJD2A Tudor domain | 4.4% of 390,000 active | Potency, µM (top dose mostly 114 µM), without a hit: at the top dose activity change, negative = inhibition, most hits filed as inhibitors | AlphaScreen JMJD2A-Tudor / H3K4me3 peptide binding | O75164; also: % is scaled to controls: 0 for no effect and ±100 for the full control effect; nearly all actives have a fitted effect of over 50% in size
Sfp inh: inhibitors of Bacillus subtilis Sfp phosphopantetheinyl transferase; Q9F4F7; Biochemical Sfp PPTase activity, qHTS; 3.5% of 310,000 active; Potency, µM, inactives show largest response in the series, negative = inhibition, most hits filed as inhibitors;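 also: the enzyme is Sfp with the accession as filed and its product quenches rhodamine fluorescence; 0% = enzyme reaction without inhibitor and -100% = no enzyme wells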
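Fluorescence-quenching assay with 15 nM Sfp, 5 uM rhodamine-CoA and 12.5 uM BHQ-2-labelled ybbR peptide in pH 7.6 Hepes/MgCl2 buffer. Enzyme was pre-incubated with compound for 15 min at room temperature. Rate was taken from the 30-min fluorescence change (525/598 nm).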
HP1b chromo inh: blocks HP1-beta chromodomain binding to methylated histone tails. AlphaScreen HP1-beta / biotin-H3K9me3 peptide binding. AID 540317. Potency, µM (highest dose often 114 µM), without a hit: at the highest dose activity change, negative = inhibition, usual class: inhibitors. P83916. 0.56% of 390,000 active; also: nearly all actives have a fitted effect of over 70% in size
Target sequence (P83916 whole entry, looked up): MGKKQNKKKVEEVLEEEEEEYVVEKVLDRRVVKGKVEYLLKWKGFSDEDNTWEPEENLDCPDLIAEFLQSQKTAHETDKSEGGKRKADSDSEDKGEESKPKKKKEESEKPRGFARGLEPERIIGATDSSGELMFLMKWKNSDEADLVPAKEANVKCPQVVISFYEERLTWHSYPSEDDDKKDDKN
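AlphaScreen: HP1-beta (50 nM) preformed 30 min with biotin-H3(1-18)K9me3 peptide (50 nM) in PBS pH 7.4, 0.01% Tween-20. Compound added for 30 min at RT, then streptavidin donor/nickel chelate acceptor beads (10 ug/mL) for 30 min.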
L3MBTL1 inh: blocks human L3MBTL1; Potency, µM (top dose mostly 57.1 µM), inactives show at the top dose activity, negative = inhibition, usual class: inhibitors; AlphaScreen L3MBTL1–H3K9me1 peptide binding; 0.66% of 230,000 active; Q9Y468; AID 485360; also: % is scaled to controls: 0 for no effect and ±100 for the full control effect; nearly all actives have a fitted effect of over 60% in size
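AlphaScreen proximity signal between nickel-chelate acceptor and streptavidin donor beads (final 10 ug/mL) reports binding of 50 nM L3MBTL1 to 75 nM biotin-H3 K9me1 peptide; complex incubated with compounds 30 min at room temperature; cefsulodin titration as control.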
G9a block: G9a (human) methyltransferase inhibition. G9a H3K9 monomethylation, AlphaScreen, 2 h. AID 504332. Potency, µM (top dose mostly 102 µM), for the others: at the top dose activity, negative = inhibition, most hits filed as inhibitors. 8.8% of 350,000 active. Q96KQ7; also: % is scaled to controls: 0 for no effect and ±100 for the full control effect; nearly all actives have a fitted effect of over 75% in size
Target sequence (Q96KQ7 913-1193 limits assumed): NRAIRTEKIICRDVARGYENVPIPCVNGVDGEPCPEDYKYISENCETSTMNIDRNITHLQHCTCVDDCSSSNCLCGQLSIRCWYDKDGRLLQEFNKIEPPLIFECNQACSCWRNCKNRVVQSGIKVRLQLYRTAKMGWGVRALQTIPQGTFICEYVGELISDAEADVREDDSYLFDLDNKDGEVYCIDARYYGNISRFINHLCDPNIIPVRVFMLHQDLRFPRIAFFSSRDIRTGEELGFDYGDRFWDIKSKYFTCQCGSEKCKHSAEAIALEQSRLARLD
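G9a (20 nM) preincubated 15 min RT with compounds, then 500 nM biotinylated H3K9 peptide and 20 uM SAM added; 2 h RT reaction. Monomethyl-H3K9 product detected by AlphaScreen with anti-H3K9me1 antibody, streptavidin donor and anti-rabbit IgG acceptor beads.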
Numbers without * were called inactive; ? = inconclusive; . = not tested or not shown; ! = a repeat was not active; [ ] = another dose, or the depositor's remark. In the library only some 12% were active in any assay of this set; here they are far more common. Calls follow the shape of the dose curve; as a rule, active = well fitted curve in the direction sought with a large enough effect; inconclusive = small, poorly fitted or top-dose-only effect, or another doubt; inactive = no such curve, though single readings can be large; an effect the other way counts as inactive or inconclusive. Potency is read from the fitted curve at half-maximal effect.

SMILES	BAZ2B inh	JMJD2A Tudor inh	Sfp inh	HP1b chromo inh	L3MBTL1 inh	G9a block
CCOC(=O)c1c(C)[nH]c(CCC(=O)Nc2cc(Cl)ccc2OC)c1C	-11%	-15%	.	14%[57 µM]	.	-37%[59 µM]
O=C(C1CCC(Cn2c(=O)c3sccc3n(Cc3ccccc3)c2=O)CC1)N1CCOCC1 (configuration not stated)	-15%	-12%	.	12%	.	8%[59 µM]
OCC[C@@H]1C[C@H](O)[C@@H](O)[C@@]2(CCCc3ccccc3O2)O1	-18%	-21%	-6%	45%	-2%	28µM*
CC(C)C[C@@H](CC(=O)N[C@H](CC(=O)N[C@@H]1CCNC[C@H]1C(=O)N[C@H](CC(=O)N[C@@H](CCC(=O)O)CC(=O)O)Cc1c[nH]c2ccccc12)C(C)C)NC(=O)[C@@H]1CNCC[C@H]1N	.	.	-18%	.	.	.
COc1ccc(-c2cc(C(=O)N3CCN(c4ccccc4OC)CC3)no2)cc1OC	79µM*	?	-20%	2%	.	6%[59 µM]
COc1cccc(CCNC(=O)c2cnc3sc(N4CCCCCC4)nn3c2=O)c1	-1%	-9%	.	18%	.	-6%[59 µM]
Cc1ccc(N2CC(NC(=O)C(=O)c3c[nH]c4ccccc34)CC2=O)cc1 (configuration not stated)	-2%	-9%	.	15%	.	5%[59 µM]
C[C@H](NC(=O)c1nc[nH]c1C(=O)NCCCCCN)C(=O)OCc1ccccc1	50µM*	45µM*	.	26%	0%	-10%[2.33 µM]
COc1ccccc1-c1nn2c(-c3cc(C)[nH]n3)nnc2s1	.	-12%[57.1 µM]	.	22%[57 µM]	.	.
C=CCC(CC=C)(CNC(=O)C(=O)Nc1cc(C)ccc1OC)c1ccc(OC)c(OC)c1	-22%	-29%	.	29%	.	-12%[59 µM]
CCc1ccccc1NC(=S)N(Cc1cccc(C)c1)c1cccnc1	-20%	-24%	7%	13%	-2%	-18%
COc1ccc(-c2nc(-c3ccccc3)c(Nc3c(C)cccc3C)o2)cc1	.	.	-14%	.	.	.
COc1cc(OC)c(OC)cc1/C=N/n1c(-c2n[nH]c3c2CCC3)n[nH]c1=S	-22%	3.2µM*	22µM*	-26%	0%	1.6µM*
CN1CCN(c2ccc(NC(=O)c3cc([N+](=O)[O-])ccc3N3CCOCC3)cc2)CC1	?	-10%	0%	-6%	.	.
Cc1ccc(-c2cc(C(=O)N3CCOCC3)c3ccccc3n2)o1	.	-29%	.	-16%	4%	.
O=C(N/N=C/c1ccccn1)c1ccc(NC(=O)c2ccc(F)cc2)cc1	3%	-22%	-24%	40%	.	50µM*
COc1cccc(/C=N/n2c(SC)nnc2-c2ccccc2)c1OC	4%	1%	5%	19%	-5%	?
COc1ccc(NC(=O)c2c(NCc3cccc(F)c3)sc3c2CCCC3)c(OC)c1	25µM*	?	.	?	.	10µM*
COc1cccc(NC(=S)N(CCc2c(C)[nH]c3ccc(C)cc23)Cc2cccs2)c1	0%	?	-12%	9%	-5%	-29%
CCOc1cc(/C=N/Nc2cccc(C(=O)O)c2)ccc1OCC(=O)N1CCCCC1	?	-20%	5%	-11%	-8%	32µM*
COCCn1c(-c2ccc(-c3ccc([N+](=O)[O-])cc3Br)o2)nc2c1c(=O)[nH]c(=O)n2CC(C)C	-29%	-20%	28µM*	21%	-6%	35µM*
CCOc1ccc(Br)cc1S(=O)(=O)N1CCCN(C)CC1	-11%	-11%	7%	10%	.	50µM*
Cc1nc(-c2ccc(C(=O)Nc3cccc(Br)c3)cc2)cs1	?	4%	50µM*	68%	2%	2%
O=C(CCl)Nc1ccc(N2CCCCCC2)cc1	?	50µM*	-9%	?	-25%	16µM*
Brc1ccc(-c2csc(NC3=NCCCCC3)n2)cc1	0%	-5%	1%	26%[57 µM]	-8%	16%[59 µM]
SMILES	BAZ2B inh	JMJD2A Tudor inh	Sfp inh	HP1b chromo inh	L3MBTL1 inh	G9a block
c1ccc(C(c2nnnn2Cc2cccs2)N2CCN(C3CCCC3)CC2)cc1 (configuration not stated)	-3%	-24%	-6%	16%	3%	45µM*
O=C(NNc1ccc([N+](=O)[O-])cc1[N+](=O)[O-])c1ccco1	40µM*	?	-15%	?	.	40µM*
Cc1ccc(NC(=O)c2cc(N3C(=O)C=CC3=O)ccc2N2CCOCC2)cc1	?	11µM*	4.5µM*	?	-5%	1µM*
COc1cc2c(cc1N)-c1ccc(N)cc1C2	.	14µM*	.	?	.	.
COC(=O)c1ccccc1NC(=O)c1ccccc1SC	62%	26%	?	40%	52%	8.9µM*
C#CCn1c(/C=C/c2ccc(Cl)cc2)nc2ccccc21	112%	104%	.	195%	.	161%[59 µM]
CN(C)c1ccc(N=Nc2ccccc2C(=O)OCC(=O)Nc2ccccc2C(F)(F)F)cc1	10µM*	7.1µM*	-4%	?	25µM*	10µM*
CCN(C(=O)COC(=O)c1ccc2[nH]c3c(c2c1)CCCC3)C1CCS(=O)(=O)C1 (configuration not stated)	?	-35%	9%	-28%	.	50µM*
CCN(c1cccc(C)c1)S(=O)(=O)c1cc2c(cc1C)n(C)c(=O)c(=O)n2C	-2%	-5%	.	21%	.	2%[59 µM]
COc1cc(OC)c(OC)cc1/C=N/NC(=O)c1cnccn1	-14%	?	-21%	18%	3%	25%
COc1cc(/C=C2/C(=N)N3C(=NC2=O)SN=C3S(=O)(=O)C(C)C)ccc1OC(=O)c1ccco1	56µM*	-31%	-2%	-7%[57 µM]	.	40µM*
COc1ccc(CCNC(=O)Cn2cc(S(=O)(=O)Cc3ccc(F)cc3)c3ccccc32)cc1OC	-3%	-22%	.	7%	.	4%[59 µM]
CC1=CC(=O)C2=C(C)CC[C@@H]3[C@@H](OC(=O)[C@H]3C)[C@H]12	.	.	13%	.	.	22%[21.5 µM]
O=C(Nc1ccc(-c2nnn(CC(=O)N3CCN(C(=O)c4ccco4)CC3)n2)cc1)c1ccc(F)cc1	79µM*	-5%[11.4 µM]	6%	54%	19%	56µM*
COc1cc(/C=N/Nc2ccc(C(=O)O)cc2)cc(OC)c1OC	-4%	-7%	14%	45%	4%	50µM*
CCc1ccc(CNC(=O)c2cnc3sc(N4CCCCC4)nn3c2=O)cc1	-4%	-8%	.	13%	.	-6%[59 µM]
COCCNC(=S)N(CCc1c(C)[nH]c2ccc(F)cc12)Cc1cccnc1	?	?	1%	3%	.	40%[0.501 µM]
COc1ccc(OC)c(CNC(=O)c2ccc3c(c2)c(C)c(C)n3C)c1	35µM*	?	.	-3%	.	?
O=C(/C=C\c1ccco1)Nc1ccc(N2CCN(C(=O)c3ccccc3)CC2)cc1	71µM*	-27%	0%	-12%	-21%	?
Cc1ccc(CNC(=O)c2ccc(Cn3c(SCc4ccc(F)cc4)nc4cccnc43)cc2)o1	-16%	-16%	.	25%	.	?
COc1cccc(-c2n[nH]c3c2CCC3)c1	-21%	-15%	15%	21%	23%	8%
